# Measured values reported in PubChem BioAssay.
# “And” between values parts separate entries of the source, which are not always exact repeats. Equal values may be shown once. The source holds several records for some structures; these can differ, active in one and inactive in another. The source made the active and inactive calls.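 Rule for the calls, unless noted: active = thallium flux through the channel raised or lowered by more than 3 SD from vehicle-only wells, actives on both sides; inactive = the rest.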
# Experiments:
# [1] = blockers of polyQ-driven CASP3 activation – cell-based (AID 1583); conditions: polyglutamine-induced caspase-3 activation, cell assay; stronger effect = higher value;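 tested at 10 µM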
# [2] = yeast 75Q aggregation reduction – 75Q-TubU reporter (AID 1593); conditions: Yeast 75Q polyglutamine aggregation reporter
# [3] = blockers of cytochrome c efflux from mitochondria – biochemical, purified mitochondria (AID 1603); conditions: stronger effect = lower value;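 note: mouse liver mitochondria challenged with calcium chloride; signal normalized to the plate average as 100%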
# [4] = polyglutamine aggregate formation blockers (AID 1604); conditions: polyglutamine-induced protein aggregation inhibition assay; stronger effect = higher value; tested at 2.5 µM
# [5] = glutamate transport activators, MN-1 cells, MN-1 cell line (AID 1612); conditions: MN-1 motor neuron cells, stronger effect = higher value;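 note: tested at 1 µM final; 0% = mean of DMSO vehicle wells on each plate; positive means more glutamate uptake than control and negative means less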
# [6] = signal quenchers or enhancers, Cy5 substrate/SSB – biochemical, NIH Clinical Collection, E. coli SSB, artefact control for HCV NS3 helicase inhibitor project (AID 743268; call rule not given here); conditions: Cy5-oligo bound E. coli SSB, fluorescence interference
# [7] = system: Hepatitis C virus NS3 helicase; test: blockers of NS3h binding to DNA – biochemical, fluorescence polarization, NIH Clinical Collection, primary screen (AID 743270; call rule not given here); conditions: NS3 helicase binding to Cy5-dT15 DNA, stronger effect = higher value, concentration not given here
# [8] = molecular target: Single-stranded DNA-binding protein (Escherichia coli (strain K12)) (UniProt P0AGE0); test: SSB-ssDNA binding inhibitors – biochemical, fluorescence polarization, NIH Clinical Collection, counter-screen for HCV NS3 helicase inhibitor project (AID 743271; in the data active = inhibition above about 28%); conditions: E. coli SSB-DNA binding, stronger effect = higher value, concentration not given here
# [9] = compounds distorting NS3 helicase fluorescence signal – biochemical, NIH Clinical Collection, artefact control for HCV NS3 helicase inhibitor project (AID 743272; call rule not given here;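 note: HCV NS3 helicase with a Cy5 labelled single stranded DNA probe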); conditions: fluorescence interference counterscreen, HCV NS3 helicase assay; stronger effect = lower value
# [10] = galactose survival enhancers in mitochondrial complex I cybrids – cell-based, galactose medium, ATP luminescence, primary screen (AID 1645843;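 active = z-score of at least 1.8 in each of two replicates, scored against plate mean and spread of sample wells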;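 note: positive z means more ATP and so rescue of galactose-driven cybrid death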); conditions: complex I mutant cybrid cells, 72 h, stronger effect = higher value
# F380Y/beta4 = test: BK channel mutant inhibitors and activators – cell-based, U2OS BacMam, thallium flux, beta subunits, selectivity assay, profiling panel (AID 1259406); conditions: U2OS BacMam BK variants, at 30 µM;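 note: initial slope of Thallos dye fluorescence rise after thallium is added; log ratio against the mean of 0.3% DMSO vehicle wells on the same plate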
# [11] = molecular target: Calcium-activated potassium channel subunit alpha-1 (Homo sapiens) + Leucine-rich repeat-containing protein 26 (Homo sapiens) (UniProt Q12791+Q2I0M4); test: as above; conditions: U2OS BacMam BK variants, F380Y/Slo1WT/gamma1, at 30 µM
# R275C = test: as above; conditions: U2OS BacMam BK variants, at 30 µM
# R275C/beta1 = test: as above; conditions: U2OS BacMam BK variants, at 30 µM
# R275C/beta2Delta = test: as above; conditions: U2OS BacMam BK variants, at 30 µM
# R275C/beta4 = test: as above; conditions: U2OS BacMam BK variants, at 30 µM
# R275C/Slo1WT/beta2 = test: as above; conditions: U2OS BacMam BK variants, at 30 µM
# [12] = growth inhibition, single agent or in combination, cell-based, chromothripsis tumors, cisplatin or BGB combos (AID 1671449; in the data active = inhibition above about 80%;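 note: cells exposed for 96 hours; 0% = vehicle DMSO and 100% = killing by high DMSO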); conditions: LFS_MB_P medulloblastoma cells
# [13] = growth inhibition, single agent and combos, cell-based, chromothripsis tumors, cisplatin or BGB combos (AID 1671450; in the data active = inhibition above about 80%;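 note: cells exposed to compound for four days; 0% = vehicle DMSO and 100% = cell killing by high DMSO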); conditions: HDN33 neuroblastoma cells, stronger effect = higher value
# [14] = growth inhibition, single agents and combos, HTB85, cell-based, BGB or cisplatin IC20 combos, synergistic combos for chromothripsis tumors (AID 1671453; in the data active = inhibition above about 80%;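 note: cells exposed for 96 hours before readout; 0% = vehicle DMSO and 100% = high DMSO killing control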); conditions: HTB85 osteosarcoma cells, drug combinations, stronger effect = higher value
# Chain of Calcium-activated potassium channel subunit alpha-1 (Homo sapiens) + Leucine-rich repeat-containing protein 26 (Homo sapiens) (Q2I0M4 whole entry, looked up, one chain of several): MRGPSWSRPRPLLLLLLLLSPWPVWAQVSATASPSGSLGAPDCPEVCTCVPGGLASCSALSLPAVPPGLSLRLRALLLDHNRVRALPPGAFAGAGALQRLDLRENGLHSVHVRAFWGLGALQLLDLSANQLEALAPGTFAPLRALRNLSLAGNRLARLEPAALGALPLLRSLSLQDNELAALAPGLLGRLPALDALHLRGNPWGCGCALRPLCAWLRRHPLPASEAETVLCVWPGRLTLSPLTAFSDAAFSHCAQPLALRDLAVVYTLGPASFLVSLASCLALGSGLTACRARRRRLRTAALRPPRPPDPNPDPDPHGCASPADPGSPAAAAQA
structure (smiles),measurement,setting,value
CCc1nc(N)nc(N)c1-c1ccc(Cl)cc1,inhibition,[1],-13.9%
same,score,[2],1.35
same,cytochrome c release ratio,[3],1.05
same,inhibition of aggregation,[4],85.8%
same,glutamate uptake change,[5],14.1%
same,fluorescence ratio,[6],0.95 (inactive)
same,inhibition,[7],-1.36% (inactive)
same,inhibition,[8],1.81% (inactive)
same,fluorescence ratio,[9],0.94 (inactive)
same,z-score,[10],0.72 (inactive)
same,log fold change Tl+ flux,F380Y/beta4,-0.0112 (inactive)
same,log fold change Tl+ flux,[11],-0.0172 (inactive)
same,log fold change Tl+ flux,R275C,-0.00785 (inactive)
same,log fold change Tl+ flux,R275C/beta1,-0.00379 (inactive)
same,log fold change Tl+ flux,R275C/beta2Delta,0.00565 (inactive)
same,log fold change Tl+ flux,R275C/beta4,-0.00455 (inactive)
same,log fold change Tl+ flux,R275C/Slo1WT/beta2,-0.0705 (inactive)
Cc1ccccc1C(OCCN(C)C)c1ccccc1 (stereo not given),inhibition,[1],-34.1%
same,score,[2],1.23
same,cytochrome c release ratio,[3],1.72
same,inhibition of aggregation,[4],70.1%
same,glutamate uptake change,[5],36.2%
same,fluorescence ratio,[6],0.78 (active) and 1.01 (inactive)
same,inhibition,[7],-10.4% (inactive) and -11.4% (inactive)
same,inhibition,[8],-0.48% (inactive) and -2.76% (inactive)
same,fluorescence ratio,[9],0.88 (inactive) and 1.01 (inactive)
same,z-score,[10],-0.455 (inactive) and 0.28 (inactive) and 1.22 (inactive)
same,log fold change Tl+ flux,F380Y/beta4,0.102 (inactive) and 0.0432 (inactive)
same,log fold change Tl+ flux,[11],-0.00307 (inactive) and 0.0363 (inactive)
same,log fold change Tl+ flux,R275C,0.02 (inactive) and -0.0278 (inactive)
same,log fold change Tl+ flux,R275C/beta1,0.0357 (inactive) and 0.0895 (inactive)
same,log fold change Tl+ flux,R275C/beta2Delta,0.0594 (inactive) and 0.0469 (inactive)
same,log fold change Tl+ flux,R275C/beta4,0.0108 (inactive) and 0.0539 (inactive)
same,log fold change Tl+ flux,R275C/Slo1WT/beta2,0.0116 (inactive) and 0.0357 (inactive)
Cc1ccc(-c2cc(C(F)(F)F)nn2-c2ccc(S(N)(=O)=O)cc2)cc1,inhibition,[1],23.5%
same,score,[2],-0.03
same,cytochrome c release ratio,[3],4.42
same,inhibition of aggregation,[4],77%
same,glutamate uptake change,[5],-10.9%
same,fluorescence ratio,[6],1.06 (inactive)
same,inhibition,[7],-14.1% (inactive)
same,inhibition,[8],-0.48% (inactive)
same,fluorescence ratio,[9],1.02 (inactive)
same,z-score,[10],2.48 (active) and 1.33 (inactive) and 1.65 (inactive)
same,log fold change Tl+ flux,F380Y/beta4,0.0167 (inactive)
same,log fold change Tl+ flux,[11],-0.0327 (inactive)
same,log fold change Tl+ flux,R275C,-0.00943 (inactive)
same,log fold change Tl+ flux,R275C/beta1,0.012 (inactive)
same,log fold change Tl+ flux,R275C/beta2Delta,-0.0274 (inactive)
same,log fold change Tl+ flux,R275C/beta4,-0.00588 (inactive)
same,log fold change Tl+ flux,R275C/Slo1WT/beta2,-0.0385 (inactive)
COc1ccccc1OCC(O)COC(N)=O (stereo not given),inhibition,[1],-7.05%
same,score,[2],1.41
same,cytochrome c release ratio,[3],0.96
same,inhibition of aggregation,[4],88.8%
same,glutamate uptake change,[5],-5.42%
same,fluorescence ratio,[6],1 (inactive)
same,inhibition,[7],-1.36% (inactive)
same,inhibition,[8],-1.24% (inactive)
same,fluorescence ratio,[9],1 (inactive)
same,z-score,[10],0.945 (inactive)
same,log fold change Tl+ flux,F380Y/beta4,0.0136 (inactive)
same,log fold change Tl+ flux,[11],0.0335 (inactive)
same,log fold change Tl+ flux,R275C,0.00553 (inactive)
same,log fold change Tl+ flux,R275C/beta1,-0.013 (inactive)
same,log fold change Tl+ flux,R275C/beta2Delta,-0.018 (inactive)
same,log fold change Tl+ flux,R275C/beta4,0.0404 (inactive)
same,log fold change Tl+ flux,R275C/Slo1WT/beta2,0.0176 (inactive)
CN(C)CCc1c[nH]c2ccc(C[C@H]3COC(=O)N3)cc12,fluorescence ratio,[6],1.02 (inactive)
same,inhibition,[7],-2.84% (inactive)
same,inhibition,[8],-4.33% (inactive)
same,fluorescence ratio,[9],1 (inactive)
same,log fold change Tl+ flux,F380Y/beta4,0.0115 (inactive)
same,log fold change Tl+ flux,[11],0.0131 (inactive)
same,log fold change Tl+ flux,R275C,-0.02 (inactive)
same,log fold change Tl+ flux,R275C/beta1,0.0275 (inactive)
same,log fold change Tl+ flux,R275C/beta2Delta,-0.0113 (inactive)
same,log fold change Tl+ flux,R275C/beta4,0.00246 (inactive)
same,log fold change Tl+ flux,R275C/Slo1WT/beta2,0.0342 (inactive)
CN1CCCC(n2nc(Cc3ccc(Cl)cc3)c3ccccc3c2=O)CC1 (stereo not given),fluorescence ratio,[6],1.03 (inactive)
same,inhibition,[7],-6.73% (inactive)
same,inhibition,[8],0.67% (inactive)
same,fluorescence ratio,[9],0.97 (inactive)
same,z-score,[10],-0.51 (inactive)
same,log fold change Tl+ flux,F380Y/beta4,0.258 (active)
same,log fold change Tl+ flux,[11],0.0633 (inactive)
same,log fold change Tl+ flux,R275C,-0.0931 (inactive)
same,log fold change Tl+ flux,R275C/beta1,0.101 (active)
same,log fold change Tl+ flux,R275C/beta2Delta,-0.0285 (inactive)
same,log fold change Tl+ flux,R275C/beta4,0.0595 (inactive)
same,log fold change Tl+ flux,R275C/Slo1WT/beta2,0.0667 (inactive)
NC(=O)N1c2ccccc2CC(=O)c2ccccc21,fluorescence ratio,[6],0.99 (inactive)
same,inhibition,[7],-5.15% (inactive)
same,inhibition,[8],-2.41% (inactive)
same,fluorescence ratio,[9],0.97 (inactive)
same,z-score,[10],-1.62 (inactive) and -0.18 (inactive)
same,log fold change Tl+ flux,F380Y/beta4,-0.0339 (inactive)
same,log fold change Tl+ flux,[11],0.0743 (inactive)
same,log fold change Tl+ flux,R275C,-0.0757 (inactive)
same,log fold change Tl+ flux,R275C/beta1,0.0898 (active)
same,log fold change Tl+ flux,R275C/beta2Delta,0.1 (active)
same,log fold change Tl+ flux,R275C/beta4,-0.00127 (inactive)
same,log fold change Tl+ flux,R275C/Slo1WT/beta2,0.048 (inactive)
c1ccc2[nH]c(-c3cscn3)nc2c1,inhibition,[1],-3.31%
same,score,[2],0.53
same,cytochrome c release ratio,[3],1.13
same,inhibition of aggregation,[4],30.1%
same,glutamate uptake change,[5],-14%
same,fluorescence ratio,[6],1.06 (inactive)
same,inhibition,[7],0.45% (inactive)
same,inhibition,[8],-0.48% (inactive)
same,fluorescence ratio,[9],0.97 (inactive)
same,z-score,[10],0.46 (inactive)
same,log fold change Tl+ flux,F380Y/beta4,0.0538 (inactive)
same,log fold change Tl+ flux,[11],0.048 (inactive)
same,log fold change Tl+ flux,R275C,0.0284 (inactive)
same,log fold change Tl+ flux,R275C/beta1,-0.0377 (inactive)
same,log fold change Tl+ flux,R275C/beta2Delta,-0.0148 (inactive)
same,log fold change Tl+ flux,R275C/beta4,-0.00629 (inactive)
same,log fold change Tl+ flux,R275C/Slo1WT/beta2,0.0186 (inactive)
Cn1cnc([N+](=O)[O-])c1Sc1ncnc2nc[nH]c12,inhibition,[1],18.4%
same,score,[2],0.86
same,cytochrome c release ratio,[3],0.54
same,inhibition of aggregation,[4],83.1%
same,glutamate uptake change,[5],-23.5%
same,fluorescence ratio,[6],1.03 (inactive)
same,inhibition,[7],-3.18% (inactive)
same,inhibition,[8],-2.76% (inactive)
same,fluorescence ratio,[9],0.99 (inactive)
same,z-score,[10],-0.21 (inactive) and -1.11 (inactive)
same,inhibition,"[12]; at 0.5 µM, stronger effect = higher value",-24.5% (inactive) and -18.6% (inactive)
same,inhibition,"[12]; measured here: combination with BGB IC20, at 0.005 µM",-29.8% and -1.49%
same,inhibition,"[12]; measured here: combination with BGB IC40, at 0.005 µM",-7.88% and -5.24%
same,inhibition,"[12]; measured here: combination with BGB IC40, at 0.05 µM",-1.05% and 8.34%
same,inhibition,"[12]; measured here: combination with cisplatin, at 0.5 µM, stronger effect = higher value",-41.8% and -13.7%
same,inhibition,"[12]; measured here: combination with cisplatin, at 5 µM, stronger effect = higher value",-15% and -14.9%
same,inhibition,"[13]; BGB combo, at 5 µM",27% and -4.71%
same,inhibition,[13]; at 0.5 µM,9.11% (inactive) and 3.47% (inactive)
same,inhibition,"[13]; cisplatin combo, at 5 µM",18.8% and 16.9%
same,inhibition,"[13]; measured here: with BGB IC20 combination, at 0.5 µM",3.66% and -16.5%
same,inhibition,"[13]; measured here: with cisplatin IC20 combination, at 0.5 µM",5.32% and -7.32%
same,inhibition,"[13]; single agent, at 5 µM",55.4% and 48.5%
same,inhibition,[14]; at 0.5 µM,-24.4% (inactive) and -11% (inactive)
same,inhibition,"[14]; measured here: with BGB IC20, at 0.5 µM",-62.4% and -24%
same,inhibition,"[14]; measured here: with BGB IC20, at 5 µM",-10.9% and -18.4%
same,inhibition,"[14]; measured here: with cisplatin IC20, at 0.5 µM",-12.7% and 1.06%
same,inhibition,"[14]; measured here: with cisplatin IC20, at 5 µM",8.32% and 19.5%
same,inhibition,"[14]; single agent, at 5 µM",11% and -0.274%
same,log fold change Tl+ flux,F380Y/beta4,-0.00991 (inactive)
same,log fold change Tl+ flux,[11],-4.3e-05 (inactive)
